PubChem BioAssay (EPA / NIEHS)
Active and inactive are the calls of the source. The calls were made as follows: active = hit-call score of the fitted dose curve at least 0.9, where 1 is the maximum; inactive = score below 0.9.

How the values were obtained:
Settings in all cases: mRNA level, 48 h; actives raise or lower the signal
[1] = read-out: Glutamate-cysteine ligase catalytic (GCLC), GCLC (gene 2729); assay: LTEA_HepaRG_GCLC: Life Technologies and Expression Analysis (LTEA) Assay for Glutamate-cysteine ligase catalytic (GCLC) using HepaRG (AID 2283498)
Summary of the method: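 Read-out is GCLC transcript level by Fluidigm-based TaqMan qRT-PCR, normalized to three housekeeping genes and fitted in both directions relative to 0.5% DMSO. Human HepaRG cells received chemicals for 48 h, up to 100 uM.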

[2] = read-out: growth arrest and DNA damage 45 (GADD45G), GADD45G (gene 10912); assay: LTEA_HepaRG_GADD45G: Life Technologies and Expression Analysis (LTEA) Assay for growth arrest and DNA damage 45 (GADD45G) using HepaRG (AID 2283499)
Summary of the method: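 Differentiated human HepaRG cells, 48 h post-plating, exposed 48 h in serum-free induction medium to 8 half-log concentrations (top 100 uM, 0.5% DMSO) in duplicate. GADD45G mRNA measured by Fluidigm TaqMan qRT-PCR, normalized to ACTB, GAPDH, POLR2A; bidirectional fit versus DMSO.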

[3] = read-out: Glutamate-cysteine ligase regulatory (GCLM), GCLM (gene 2730); assay: LTEA_HepaRG_GCLM: Life Technologies and Expression Analysis (LTEA) Assay for Glutamate-cysteine ligase regulatory (GCLM) using HepaRG (AID 2283500)
Summary of the method: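 Differentiated human HepaRG cells exposed 48 h in serum-free induction medium to 8-point half-log concentrations (top 100 uM, 0.5% DMSO), in duplicate. GCLM mRNA quantified by qRT-PCR, normalized to ACTB, GAPDH, POLR2A; bidirectional fitting versus DMSO.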

[4] = read-out: 3-Hydroxy-3-Methylglutaryl-CoA Synthase 2 (HMGCS2), HMGCS2 (gene 3158); assay: LTEA_HepaRG_HMGCS2: Life Technologies and Expression Analysis (LTEA) Assay for 3-Hydroxy-3-Methylglutaryl-CoA Synthase 2 (HMGCS2) using HepaRG (AID 2283504)
Summary of the method: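 Human HepaRG cells in serum-free induction medium were exposed in duplicate for 48 h to 8-point half-log series from 100 uM top in 0.5% DMSO. HMGCS2 mRNA measured by TaqMan qRT-PCR, normalised to ACTB, GAPDH, POLR2A; bidirectional fit versus DMSO.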

[5] = read-out: HGF (gene 3082); assay: LTEA_HepaRG_HGF: Life Technologies and Expression Analysis (LTEA) Assay for Hepatocyte Growth Facto (HGF) using HepaRG (AID 2283505)
Summary of the method: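 Differentiated HepaRG cells in serum-free induction medium exposed 48 h in duplicate, 8 half-log concentrations from 100 uM in 0.5% DMSO. HGF mRNA by qRT-PCR, normalised to ACTB, GAPDH, POLR2A; bidirectional fitting.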

[6] = read-out: Insulin Like Growth Factor 1 (IGF1), IGF1 (gene 3479); assay: LTEA_HepaRG_IGF1: Life Technologies and Expression Analysis (LTEA) Assay for Insulin Like Growth Factor 1 (IGF1) using HepaRG (AID 2283506)
Summary of the method: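 Differentiated human HepaRG cells were dosed for 48 h in serum-free induction medium with 0.5% DMSO, eight half-log concentrations up to 100 uM, in duplicate. IGF1 mRNA was quantified by qRT-PCR normalized to ACTB, GAPDH, POLR2A; bidirectional fitting versus DMSO.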

[7] = read-out: Intercellular Adhesion Molecule 1 (ICAM1), ICAM1 (gene 3383); assay: LTEA_HepaRG_ICAM1: Life Technologies and Expression Analysis (LTEA) Assay for Intercellular Adhesion Molecule 1 (ICAM1) using HepaRG (AID 2283507)
Summary of the method: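 Differentiated human HepaRG cells in serum-free induction medium exposed 48 h in duplicate to 8 half-log concentrations (top 100 uM, 0.5% DMSO). ICAM1 mRNA quantified by TaqMan qRT-PCR, normalized to ACTB, GAPDH and POLR2A; bidirectional fitting versus DMSO.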

[8] = read-out: Insulin-like growth factor-binding protein 1 (IGFBP1), IGFBP1 (gene 3484); assay: LTEA_HepaRG_IGFBP1: Life Technologies and Expression Analysis (LTEA) Assay for Insulin-like growth factor-binding protein 1 (IGFBP1) using HepaRG (AID 2283508)
Summary of the method: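 HepaRG cells, plated 48 h then switched to serum-free induction medium, exposed in duplicate for 48 h to 8-point half-log series from 100 uM in 0.5% DMSO. mRNA measured by qRT-PCR, normalized to ACTB/GAPDH/POLR2A; bidirectional fit versus DMSO.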

[9] = read-out: Interleukin 6 Receptor (IL6R), IL6R (gene 3570); assay: LTEA_HepaRG_IL6R: Life Technologies and Expression Analysis (LTEA) Assay for Interleukin 6 Receptor (IL6R) using HepaRG (AID 2283510)
Summary of the method: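 Differentiated human HepaRG cells, plated 48 h then switched to serum-free induction medium, were dosed in duplicate for 48 h at eight half-log concentrations up to 100 uM in 0.5% DMSO. IL6R mRNA quantified by qRT-PCR, normalized to ACTB/GAPDH/POLR2A; bidirectional fit versus DMSO.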

[10] = read-out: Potassium channel subfamily K member 1 (KCNK1), KCNK1 (gene 3775); assay: LTEA_HepaRG_KCNK1: Life Technologies and Expression Analysis (LTEA) Assay for Potassium channel subfamily K member 1 (KCNK1) using HepaRG (AID 2283511)
Summary of the method: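 Gain or loss of KCNK1 mRNA is the read-out, quantified by qRT-PCR against three housekeeping genes after 48 h chemical treatment of human HepaRG liver cells. Concentrations ran from 100 uM downward in half-log steps, vehicle 0.5% DMSO.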

[11] = read-out: Keratin 19 (KRT19), KRT19 (gene 3880); assay: LTEA_HepaRG_KRT19: Life Technologies and Expression Analysis (LTEA) Assay for Keratin 19 (KRT19) using HepaRG (AID 2283512)
Summary of the method: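 Differentiated HepaRG cells in serum-free induction medium, exposed 48 h in duplicate to 8 half-log concentrations up to 100 uM in 0.5% DMSO. KRT19 mRNA by qRT-PCR, normalized to ACTB, GAPDH, POLR2A; bidirectional fit vs DMSO.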

[12] = read-out: JUN Transcription Factor, JUN (gene 3725); assay: LTEA_HepaRG_JUN: Life Technologies and Expression Analysis (LTEA) Assay for JUN Transcription Factor using HepaRG (AID 2283513)
Summary of the method: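 Differentiated HepaRG cells were exposed to chemicals for 48 h in serum-free induction medium, 8 concentrations from 100 uM in half-log steps, 0.5% DMSO vehicle, in duplicate. JUN mRNA was quantified by TaqMan qRT-PCR, normalized to ACTB, GAPDH, POLR2A.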

[13] = read-out: Lipase C (LIPC), LIPC (gene 3990); assay: LTEA_HepaRG_LIPC: Life Technologies and Expression Analysis (LTEA) Assay for Lipase C (LIPC) using HepaRG (AID 2283514)
Summary of the method: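 Read-out is LIPC transcript level by TaqMan qRT-PCR, normalized to three housekeeping genes, after 48 h chemical treatment of human HepaRG liver cells. Curves span eight concentrations topping at 100 uM; activity in either direction scored relative to 0.5% DMSO.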

[14] = read-out: MicroRNA 122 (MIR122), gene 406906; assay: LTEA_HepaRG_MIR122: Life Technologies and Expression Analysis (LTEA) Assay for MicroRNA 122 (MIR122) using HepaRG (AID 2283516); also: the transcript read is the microRNA miR-122
Summary of the method: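 Differentiated human HepaRG cells were exposed 48 h in serum-free induction medium to eight half-log concentrations (top 100 uM, 0.5% DMSO). Transcript level was measured by TaqMan qRT-PCR, normalized to ACTB, GAPDH and POLR2A, and fitted bidirectionally versus DMSO.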

[15] = read-out: matrix metalloproteinase-10 (MMP10), MMP10 (gene 4319); assay: LTEA_HepaRG_MMP10: Life Technologies and Expression Analysis (LTEA) Assay for matrix metalloproteinase-10 (MMP10) using HepaRG (AID 2283517)
Summary of the method: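 Gain or loss of MMP10 mRNA is fitted relative to the 0.5% DMSO vehicle. The human hepatic line HepaRG receives a 48-hour serum-free exposure, in duplicate, with a maximum concentration of 100 uM.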

[16] = read-out: Interleukin 6 (IL6), IL6 (gene 3569); assay: LTEA_HepaRG_IL6: Life Technologies and Expression Analysis (LTEA) Assay for Interleukin 6 (IL6) using HepaRG (AID 2283509)
Summary of the method: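 HepaRG, ~100,000 cells/well, 48 h pre-culture; serum-free induction medium; cmpd 8-pt half-log from 100 uM, 0.5% DMSO, duplicate, 48 h. Lysis in RLT, TaqMan qRT-PCR; gain or loss vs DMSO.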

[17] = read-out: Lipoprotein lipase (LPL), LPL (gene 4023); assay: LTEA_HepaRG_LPL: Life Technologies and Expression Analysis (LTEA) Assay for Lipoprotein lipase (LPL) using HepaRG (AID 2283515)
Summary of the method: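 Read-out is LPL transcript level by qRT-PCR, normalized to three housekeeping genes and fitted bidirectionally against the DMSO control. Human HepaRG cells received chemicals for 48 h at up to 100 uM.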

Measured: AC50

CC(C)CCCCCCOC(=O)C1CCCCC1C(=O)OCCCCCCC(C)C (configuration not stated)
not listed: [16] | [17]
inactive: all other assays above

NC(=O)NN=Cc1ccc([N+](=O)[O-])o1
active: [3] 9.92 µM | [4] 13.3 µM | [5] 12.4 µM | [6] 9.92 µM | [7] 211 nM | [8] 50 µM | [10] 223 nM | [12] 11.6 µM | [13] 233 nM | [15] 9.92 µM
inactive: [1] | [2] | [9] | [11] | [14]

Nc1ccn([C@@H]2O[C@H](CO)[C@@H](O)[C@@H]2O)c(=O)n1
inactive: all assays above
